From paper PMC4336329 (PLoS ONE, 2015)
About 14,000 (4.5%) of roughly 310,000 compounds showed an effect of 50% or more. Effects have a minus sign here. For the sample, strong results were picked, then their nearest neighbours and some compounds at random.

These compounds were tested against human ether-à-go-go-related gene (hERG) potassium channel (human, UniProt Q12809) (assay: primary screen, population patch clamp on CHO cells stably expressing hERG; higher = less effect of the substance).
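Note: peak tail current of the secondary pulse compared with the same well before compound.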

human ether-à-go-go-related gene (hERG) potassium channel, sequence (Q12809 whole entry, looked up): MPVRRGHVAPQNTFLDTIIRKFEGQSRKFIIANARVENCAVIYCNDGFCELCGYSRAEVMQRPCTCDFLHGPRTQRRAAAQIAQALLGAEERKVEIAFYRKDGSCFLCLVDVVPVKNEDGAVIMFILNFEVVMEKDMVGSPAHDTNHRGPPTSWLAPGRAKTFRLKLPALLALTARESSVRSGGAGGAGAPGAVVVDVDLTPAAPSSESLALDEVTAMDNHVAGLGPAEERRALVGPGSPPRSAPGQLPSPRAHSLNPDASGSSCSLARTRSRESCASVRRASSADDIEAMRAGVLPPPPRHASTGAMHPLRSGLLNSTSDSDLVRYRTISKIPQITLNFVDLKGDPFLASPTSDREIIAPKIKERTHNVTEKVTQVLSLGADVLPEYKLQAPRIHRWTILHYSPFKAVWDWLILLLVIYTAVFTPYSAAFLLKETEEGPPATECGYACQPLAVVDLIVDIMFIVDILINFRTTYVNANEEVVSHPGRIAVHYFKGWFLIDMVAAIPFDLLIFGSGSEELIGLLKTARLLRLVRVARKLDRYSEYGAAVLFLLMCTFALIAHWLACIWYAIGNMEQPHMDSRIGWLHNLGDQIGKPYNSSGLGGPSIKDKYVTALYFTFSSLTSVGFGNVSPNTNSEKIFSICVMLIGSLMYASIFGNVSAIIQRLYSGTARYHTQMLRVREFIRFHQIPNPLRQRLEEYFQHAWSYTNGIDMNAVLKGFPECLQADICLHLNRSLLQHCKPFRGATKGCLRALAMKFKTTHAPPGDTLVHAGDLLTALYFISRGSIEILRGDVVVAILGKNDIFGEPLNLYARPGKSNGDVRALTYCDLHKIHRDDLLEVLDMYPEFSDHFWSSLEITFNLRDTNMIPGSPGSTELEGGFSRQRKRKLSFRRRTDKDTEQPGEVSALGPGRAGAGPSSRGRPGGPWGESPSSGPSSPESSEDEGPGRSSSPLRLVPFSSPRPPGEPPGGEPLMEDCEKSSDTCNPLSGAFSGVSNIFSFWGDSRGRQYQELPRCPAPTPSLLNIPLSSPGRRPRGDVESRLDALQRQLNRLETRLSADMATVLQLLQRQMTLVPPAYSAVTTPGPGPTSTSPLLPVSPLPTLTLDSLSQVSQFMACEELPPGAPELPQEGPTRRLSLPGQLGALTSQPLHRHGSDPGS

First: O=C(N/N=C\c1cc([N+](=O)[O-])ccc1N1CCCC1)c1ccccn1
Second: CN1CCN(c2ccc([N+](=O)[O-])cc2/C=N/NC(=O)c2cccc([N+](=O)[O-])c2)CC1
The “hERG current change (%, negative = inhibition) at 10uM” value of the first is higher: -3.3% for the first, -54% for the second.

First: CCN(CC)C(=O)C1CCCN(c2ccc([N+](=O)[O-])cc2)C1 (stereo not shown)
Second: CCOC(=O)CC(NC(C)=O)c1ccc([N+](=O)[O-])cc1 (stereo not shown)
The “hERG current change (%, negative = inhibition) at 10uM” value of the first is lower: -52.2% for the first, -1.79% for the second.

Going from `COc1ccc(-c2nnc(CSc3nc4ccccc4c(=O)n3CC3CCCO3)o2)cc1OC` (stereo not shown) to `COc1ccc(Cc2noc(CN(C)CC3(N4CCOCC4)CCCCC3)n2)cc1OC`, the “hERG current change (%, negative = inhibition) at 10uM” value rises from -49% to -15.5%.

First: CN(Cc1nc(Cc2ccccc2F)no1)CC1(N2CCOCC2)CCCCC1
Second: CN(Cc1nc(-c2cccs2)no1)CC1(N2CCOCC2)CCCCC1
The “hERG current change (%, negative = inhibition) at 10uM” value of the first is lower: -62.8% for the first, -24.2% for the second.

Compared with `Cc1cc(C(C)(C)C)ccc1OCC(=O)N/N=C\c1c(C)n(C)n(-c2ccccc2)c1=O`, `COc1cc(Br)cc(Br)c1OCC(=O)N/N=C/c1c(C)n(C)n(-c2ccccc2)c1=O` is higher in “hERG current change (%, negative = inhibition) at 10uM” value: -66.3% for the first, -23.1% for the second.

First: Cc1ccccc1OCC(=O)N/N=C/c1c(C)nn(-c2ccccc2)c1Cl
Second: Cc1nn(-c2ccccc2)c(C)c1NC(=O)COc1ccc(C#N)cc1
The “hERG current change (%, negative = inhibition) at 10uM” value of the first is higher: 1.74% for the first, -36.9% for the second.

Compared with `CCOC(=O)c1c(N/N=C/c2ccncc2)n[nH]c1C`, `CCOC(=O)c1cccc(NC(=O)CSc2nnc(COc3ccc(Cl)cc3)o2)c1` is higher in “hERG current change (%, negative = inhibition) at 10uM” value: -10.9% for the first, 16.3% for the second.

First: COCCN(CC(=O)NC1CCCCC1)C(=O)CCCC(=O)Nc1ccccn1
Second: O=C(CC1C(=O)NCCN1Cc1cccc(F)c1F)NC1CCCCCC1 (stereo not shown)
The “hERG current change (%, negative = inhibition) at 10uM” value of the first is higher: 10% for the first, -10.6% for the second.

Compared with `COC/C=C/C1=CC2=CC(=O)C(C)(OC(=O)c3cnc4ccccc4n3)C(=O)C2=CN1Cc1ccco1` (stereo not shown), `Cc1nn(-c2ccccc2)c(C)c1NC(=O)COc1ccc([N+](=O)[O-])cc1` is lower in “hERG current change (%, negative = inhibition) at 10uM” value: 0.0609% for the first, -69.4% for the second.

First: O=C(Nc1ccc2[nH]c(=O)[nH]c2c1)C(F)(F)F
Second: CCC(C(=O)NCc1cccs1)n1nc(C)n2c(cc3occc32)c1=O (stereo not shown)
The “hERG current change (%, negative = inhibition) at 10uM” value of the first is higher: 14.9% for the first, 0.0905% for the second.

Going from `Cn1cc(C(=O)N2CCCCC2)c2ccccc21` to `C=C[C@H]1CN2CC[C@H]1C[C@H]2[C@H](O)c1ccnc2ccccc12`, the “hERG current change (%, negative = inhibition) at 10uM” value falls from 4.66% to -34%.

First: Cc1cc(C)c(S(=O)(=O)NCCOc2ccccc2)c(C)c1-n1cnnn1
Second: CC(=O)c1ccc(OCC(=O)Nc2c(C)nn(-c3ccccc3)c2C)cc1
The “hERG current change (%, negative = inhibition) at 10uM” value of the first is higher: 7.74% for the first, -2.73% for the second.

Going from `C=CC1CN2CCC1CC2[C@@H](OC(=O)c1ccc(OC)cc1)c1ccnc2ccccc12` (stereo partly shown) to `C=C[C@H]1CN2CC[C@H]1C[C@@H]2[C@@H](O)c1ccnc2ccccc12`, the “hERG current change (%, negative = inhibition) at 10uM” value falls from -37.3% to -57.1%.

Compared with `CC(Nc1ccccc1)c1cccnc1` (stereo not shown), `CC(NC(=O)COc1ccc([N+](=O)[O-])cc1)c1ccccc1` (stereo not shown) is higher in “hERG current change (%, negative = inhibition) at 10uM” value: -49.1% for the first, -34.5% for the second.

Compared with `COc1ccc(CCNS(=O)(=O)c2ccc(Cl)cc2)cc1OC`, `Cc1ccc(S(=O)(=O)NCCC(=O)OCc2ccc([N+](=O)[O-])cc2)cc1C` is lower in “hERG current change (%, negative = inhibition) at 10uM” value: -6.54% for the first, -42.3% for the second.

Compared with `CC(=O)NC(CC(=O)O)c1ccc([N+](=O)[O-])cc1` (stereo not shown), `CC(=O)NC(CC(=O)OCc1ccc([N+](=O)[O-])cc1)c1ccccc1` (stereo not shown) is lower in “hERG current change (%, negative = inhibition) at 10uM” value: 10.6% for the first, -63.1% for the second.

Compared with `CC(=O)Nc1ccc(S(=O)(=O)NCCC(=O)OCc2ccc([N+](=O)[O-])cc2)cc1`, `CC(=O)Nc1ccc(S(=O)(=O)NCCC(=O)OCc2ccccc2F)cc1` is higher in “hERG current change (%, negative = inhibition) at 10uM” value: -57.4% for the first, -8.68% for the second.

Going from `O=C(O)CC(NC(=O)COc1ccccc1)c1cccc([N+](=O)[O-])c1` (stereo not shown) to `CCC(NC(=O)COc1ccc([N+](=O)[O-])cc1)c1ccccc1` (stereo not shown), the “hERG current change (%, negative = inhibition) at 10uM” value falls from 18.8% to -50.7%.

First: CCOc1ccc(S(=O)(=O)N(CC)CC)cc1NC(=O)c1ccc(N2CCCC2=O)cc1
Second: COC(=O)c1ccc(NC(=O)N2CCC(O)(c3cccnc3)CC2)cc1
The “hERG current change (%, negative = inhibition) at 10uM” value of the first is higher: 18.2% for the first, 9.11% for the second.

Compared with `O=C(N/N=C/c1cccnc1)c1ccc(CN2c3cccc4cccc(c34)S2(=O)=O)cc1`, `Nn1c(Nc2ccccc2)nc2ccccc2c1=O` is higher in “hERG current change (%, negative = inhibition) at 10uM” value: 5.22% for the first, 14.2% for the second.

Going from `COc1ccc(C(C(=O)NC2CCCCC2)N2CCC3(CC2)OCCO3)cc1` (stereo not shown) to `CC1CCN(c2ccc(S(=O)(=O)NC3=NCCCCC3)cc2[N+](=O)[O-])CC1`, the “hERG current change (%, negative = inhibition) at 10uM” value falls from -8.32% to -11.2%.

`COc1cccc(C2CC(c3cccs3)=NN2S(C)(=O)=O)c1OC` (stereo not shown) was tested, and the “hERG current change (%, negative = inhibition) at 10uM” value was 7.29%.
